The source of these data is PubChem BioAssay (NCATS).

The viability is a read-out of living cells in per cent, often relative to untreated cells.

The nature of test [1]: BET inhibitor-based combinations targeting novel dependencies in MECOM-rearranged (r) AML: SET-2 cell line (AID 2202231).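 For viability: plate controls were DMSO treated cells for no effect and wells without cells for full effect.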 Note: nearly all actives have a fitted effect of over 35% in size. The following applies: SET-2 AML cells viability, CellTiter-Glo luminescence, 48 h; viability: hits give low values, concentration not given here. Put shortly: (§1)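 Luminescent ATP readout (CellTiter-Glo) after 48 hr drug exposure gives viability. Curves span 11 concentrations and are normalized to DMSO and empty wells. Activity is reported as area under the curve and its Z-transform within each cell line.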

A short description of test [2]: BET inhibitor-based combinations targeting novel dependencies in MECOM-rearranged (r) AML: OCI-AML3 cell line (AID 2202232).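 For viability (% of control): series mostly up to about 46 µM; plate controls were DMSO vehicle wells for no effect and wells without cells for full effect.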 Note: nearly all actives have a fitted effect of over 35% in size. The following applies: Potency: OCI-AML3 viability. Put shortly: as §1
The nature of test [3]: BET inhibitor-based combinations targeting novel dependencies in MECOM-rearranged (r) AML: MV-4-11 cell line (AID 2202233).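 For viability, % of control: plate controls were DMSO for no effect and blank wells for full effect.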 Note: nearly all actives have a fitted effect of over 45% in size. Put shortly: (§2)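 Luminescent ATP readout (CellTiter-Glo, 15 min at room temperature) after 48 hr drug exposure gave viability. Dose-response curves, normalized to DMSO and empty-well controls, were summarized as area under the curve and its mean-centred Z-score.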

The nature of test [4]: BET inhibitor-based combinations targeting novel dependencies in MECOM-rearranged (r) AML: UCSD-AML1 cell line (AID 2202235).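 For viability (% of control): series mostly up to about 46 µM; plate controls were DMSO vehicle wells for no effect and blank wells for full effect.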 Note: nearly all actives have a fitted effect of over 40% in size. The procedure, abridged: as §2
The nature of test [5]: BET inhibitor-based combinations targeting novel dependencies in MECOM-rearranged (r) AML: AML-191 cell line (AID 2202236; note: nearly all actives have a fitted effect of over 35% in size;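 for viability (% of control): plate controls were vehicle wells for no effect and wells without cells for full effect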). The procedure, abridged: as §1
Test [6] is described as follows: BET inhibitor-based combinations targeting novel dependencies in MECOM-rearranged (r) AML: HNT-34 cell line (AID 2202234).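 For viability (% of control): plate controls were vehicle wells for no effect and cell-free wells for full effect.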 Note: nearly all actives have a fitted effect of over 35% in size. Put shortly: as §2
The nature of test [7]: BET inhibitor-based combinations targeting novel dependencies in MECOM-rearranged (r) AML: AML-194 cell line (AID 2202237; note: nearly all actives have a fitted effect of over 40% in size;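 for viability (% of control): plate controls were vehicle wells for no effect and wells without cells for full effect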). The procedure, abridged:
as §1

Records with an inconclusive call do not appear. A number with no mark means an inactive call. Active and inactive are the calls of the source. Calls come from the whole dose curve; as a rule, active = well fitted curve in the direction sought with a large enough effect; inconclusive = small, poorly fitted or top-dose-only effect, or another doubt; inactive = no such curve, though single readings can be large; an effect the other way counts as inactive or inconclusive.
Potency is the fitted concentration of half-maximal effect.

As for `Cc1c(-c2cnccn2)ssc1=S`, the viability in test [1] is 94.7%. Moreover, the Potency in test [2] was 2.95 µM (active); in test [3] it was 3.72 µM (active). Further, the Potency result in test [4] and in test [5] was “inactive” each time.

For `Cc1cc(-c2cnn3c(NCC4CC(C)(O)C4)cc(Oc4cccnc4)nc23)ccc1C(=O)NC1CC1` (stereo not given), the Potency was 1.18 µM (active) in test [1]; 0.263 µM (active) in test [2]; 0.332 µM (active) in test [3]; 0.934 µM (active) in test [6]; 1.05 µM (active) in test [7].

Consider `CN1C(N)=N[C@](C)(c2cc(NC(=O)c3ccc(F)cn3)ccc2F)CS1(=O)=O`, for which the viability in test [1] was 121%. Also, the Potency entry in test [2], in test [3], in test [4] and in test [5] was “inactive” throughout.

For `CN(Cc1cnc2nc(N)nc(N)c2n1)c1ccc(C(=O)N[C@@H](CCC(=O)O)C(=O)O)cc1`, the Potency in test [1] was 0.0372 µM (active); in test [2] it was 0.0468 µM (active); in test [3] it was 0.105 µM (active); in test [4], 0.332 µM (active).

On to `CSc1ccc(C(=O)/C=C/c2cc(C)c(OC(C)(C)C(=O)O)c(C)c2)cc1`, for which the values for the Potency in test [1], in test [2] and in test [3] were 34 µM (active), 30.3 µM (active) and 6.05 µM (active), respectively. In test [4], the Potency entry is “inactive”.

With `C/C=C(/C)C(=O)O[C@H]1C(C)=CC23C(=O)C(C=C(CO)[C@@H](O)[C@]12O)[C@H]1[C@@H](C[C@H]3C)C1(C)C` (stereo not given in full), the Potency is 7.42 µM (active) in test [1], 0.0053 µM (active) in test [2], 0.0525 µM (active) in test [3] and 0.0019 µM (active) in test [4].

Take `CC1(C)OC2=C(C(=O)c3ccccc3C2=O)[C@H](NCc2ccccc2)[C@@H]1O`: the Potency in test [1] is 6.61 µM (active); in test [2], 11.8 µM (active); in test [3] it was 8.33 µM (active); in test [4] it was 9.34 µM (active); in test [5], 7.42 µM (active).

For the compound `N#C/C(=C1/Nc2ccccc2S1)c1ccnc(OCc2ccc(CN3CCOCC3)cc2)n1`, the Potency in test [1] was 20.9 µM (active); in test [2], 14.8 µM (active); in test [3], 16.6 µM (active); in test [6], 16.6 µM (active); in test [7] it was 20.9 µM (active).

Regarding `C=CC(=O)N1CCC(CNc2ncnc(N)c2-c2ccc(Oc3ccccc3)cc2)CC1`, the viability in test [1] was 101%. Moreover, the Potency in test [2] was 16.6 µM (active); in test [3] it was 13.2 µM (active). Further, the Potency result in test [4] was “inactive”.

In the case of `O=C(O)c1cccnc1`, the viability in test [1] was 118%. Moreover, the Potency entry in test [2], in test [3], in test [6] and in test [7] was “inactive” each time.

As for `CN(C(=O)c1c(O)c2ccccc2n(C)c1=O)c1ccccc1`, in test [1], the viability is 76.1%. For the same compound, the Potency result in test [2], in test [3], in test [6], in test [5] and in test [7] was “inactive” each time.

`C/C(=N\NC(=O)c1cccc(S(=O)(=O)N2CCOCC2)c1)c1cc(Cl)ccc1O`: the Potency was 6.61 µM (active) in test [1]; 1.86 µM (active) in test [2]; 5.9 µM (active) in test [3]; 2.95 µM (active) in test [6]; 2.09 µM (active) in test [5]; 4.17 µM (active) in test [7].

Take `C=C1C(=O)O[C@H]2C[C@H](C)C(/C=C/C(C)=O)=CC[C@H]12`: the Potency in test [1] is 4.68 µM (active); in test [2], 1.18 µM (active); in test [3], 1.86 µM (active); in test [4], 2.09 µM (active); in test [5], 2.35 µM (active).

As for `C=C1/C(=C/C=C2\CCCC3(C)[C@@H]([C@H](C)/C=C/C=C/C(O)(CC)CC)CC[C@@H]23)C[C@@H](O)C[C@@H]1O` (stereo not given in full), in test [1], the viability is 89.5%. Moreover, the results for the Potency in test [2], in test [3] and in test [5] were 16.6 µM (active), 5.25 µM (active) and 26.3 µM (active), respectively. Further, the Potency result in test [4] was “inactive”.

As to `OC[C@H]1O[C@@H](S[C@@H]2O[C@H](CO)[C@H](O)[C@H](n3cc(-c4cccc(F)c4)nn3)[C@H]2O)[C@H](O)[C@@H](n2cc(-c3cccc(F)c3)nn2)[C@H]1O`, in test [1], the viability is 115%. Also, the Potency result in test [2], in test [3], in test [6], in test [5] and in test [7] was “inactive” in each case.

`CC(C)C(=O)OCC(=O)[C@@]12O[C@H](C3CCCCC3)O[C@@H]1C[C@H]1[C@@H]3CCC4=CC(=O)C=C[C@]4(C)[C@H]3[C@@H](O)C[C@@]12C`: the viability in test [1] is 102%. Moreover, the Potency in test [2] was 14.8 µM (active); in test [3] it was 23.5 µM (active); in test [6], 20.9 µM (active); in test [7] it was 16.6 µM (active).

For the compound `CN1CCN(C(=O)[C@H]2[C@@H](C(=O)O)[C@H]3CC[C@@H]2O3)CC1`, the viability in test [1] is 113%. For the same compound, the viability (% of control) was 112% [at 8.46 µM] in test [2], 104% [at 8.46 µM] in test [4] and 93.9% [at 8.46 µM] in test [5]. The viability, % of control in test [3] is 111% [at 8.46 µM].

As to `N#Cc1cc2cc(CN3CCC(Nc4ncnc5sc(CC(F)(F)F)cc45)CC3)c(O)cc2n1Cc1cn[nH]c1`, the Potency in test [1] was 23.5 µM (active); in test [2], 18.6 µM (active); in test [3] it was 5.9 µM (active); in test [6], 23.5 µM (active); in test [7], 26.3 µM (active).

On to `C[C@]12CCC3[C@@H](CC[C@H]4NC(=O)C=C[C@]34C)[C@@H]1CC[C@@H]2C(=O)Nc1cc(C(F)(F)F)ccc1C(F)(F)F` (stereo not given in full), for which the viability in test [1] is 118%. Besides, the Potency entry in test [2], in test [3], in test [6], in test [5] and in test [7] was “inactive” throughout.

On to `C[C@H]1COCCN1c1cc(C2(S(=O)(=O)C3CC3)CC2)nc(-c2ccc(NC(=S)NCCO)cc2)n1`, for which the Potency was 0.417 µM (active) in test [1], 0.833 µM (active) in test [2], 0.0934 µM (active) in test [3] and 0.0105 µM (active) in test [4].

Take `COc1ccnc2[nH]cc(C(=O)C(=O)N3CCN(C(=O)c4ccccc4)C[C@H]3C)c12`: in test [1], the viability is 113%. Further, the Potency result in test [2], in test [3], in test [6], in test [5] and in test [7] was “inactive” each time.
